Assay outcomes: PubChem BioAssay, NMMLSC
LAP4 TOR yeast: modulators of LAP4-GFP expression in yeast, primary screen, S. cerevisiae, multiplex flow cytometry, MLPCN library; 3 h; median GFP as percent of DMSO wells; GFP response vs DMSO, % at 10 µM; 320,000 tested, 0.34% active; AID 2023, 2009;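 active means GFP response vs DMSO above a set limit, about the screen mean plus 3 SD, cut at about 150% in these data; inconclusive means under 70 cell events counted for the yeast strain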
RPL19A TOR yeast: RPL19A-GFP expression modulators in yeast, primary screen, cell-based, S. cerevisiae, multiplex flow cytometry, MLPCN. 330,000 tested, 0.3% active. percent response vs DMSO, % at 10 µM. S. cerevisiae RPL19A-GFP strain, 3 h; stronger effect = lower value;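 active means percent response vs DMSO below 50%; inconclusive means fewer than 70 events counted for the yeast strain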;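 further: median channel GFP fluorescence of the barcoded RPL19A-GFP strain; ratio of sample median GFP to plate DMSO average so 100% = DMSO; lower means less RPL19A-GFP as with rapamycin TOR inhibition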
AGP1-GFP MLPCN: modulators of AGP1-GFP expression in yeast TOR pathway, primary screen, cell-based, multiplex flow cytometry, S. cerevisiae, MLPCN library; GFP response vs DMSO, % at 10 µM; 3 h; GFP as percent of DMSO wells; 320,000 tested, 0.02% active;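 active means GFP response relative to DMSO above a set limit, near screen average plus 3 SD, cut at about 150% in these data; inconclusive means fewer than 70 cells counted for the yeast strain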;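 further: median GFP channel fluorescence of the gated AGP1 strain per well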
Myeloid diff 2: induction of myeloid progenitor differentiation, primary screen, cell-based, flow cytometry, MLPCN library; 360,000 tested, 1% active; calls only at 10 µM; ER-HoxA9 myeloid progenitors, lysozyme-GFP differentiation; AID 624256, 2012;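 active means normalized GFP-positive differentiation at or above the plate's own cutoff, the solvent-only control mean plus 3 SD; inconclusive means no clear call, values can overlap the other calls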;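 further: cells exposed to compound for four days before flow analysis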
CIT2 TOR yeast: modulators of CIT2-GFP expression in yeast, primary screen, S. cerevisiae, GFP fusion, multiplex flow cytometry, MLPCN library; S. cerevisiae CIT2-GFP strain, 3 h; 100 means same as DMSO wells; GFP response vs DMSO, % at 10 µM; 320,000 tested, 0.065% active;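 active means GFP response relative to DMSO above a set limit, near the screen mean plus 3 SD, cut at about 150% in these data; inconclusive means Fewer than 70 cells measured for a yeast strain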;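 further: ratio of well median GFP fluorescence to mean of DMSO wells on the plate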
MEP2-GFP yeast: modulators of MEP2-GFP levels in yeast, primary screen, S. cerevisiae, multiplex flow cytometry, MLPCN library; S. cerevisiae MEP2-GFP strain, 3 h; 100% = DMSO control level; GFP response vs DMSO, % at 10 µM; AID 2016, 2009; 330,000 tested, 0.51% active;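 active means GFP response versus DMSO above a set limit, roughly screen mean plus 3 SD, cut at about 180% in these data; inconclusive means fewer than 70 cells counted for a yeast strain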;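 further: median GFP fluorescence of the barcode-gated MEP2-GFP cells per well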
* = called active by the depositor; i = inactive; ? = inconclusive; nt = no result shown; + = active, no number; ! = not active in a repeat; [ ] = another dose, or the depositor's remark. Only some compounds are listed: those with a hit (about 1.8% of all), similar ones and a draw of the others.

SMILES | LAP4 TOR yeast | RPL19A TOR yeast | AGP1-GFP MLPCN | Myeloid diff 2 | CIT2 TOR yeast | MEP2-GFP yeast
CCc1c(C)nc2ncnn2c1NCCc1ccc(OC)c(OC)c1 | 94 | 101 | 106 | i | 101 | 102
COc1cccc(NC(=O)CN2CCN(S(=O)(=O)c3ccc(C(C)C)cc3)CC2)c1 | 76 | 40*[may fluoresce violet] | ? | i | ? | 119
Cc1ccccc1S(=O)(=O)N(C)C[C@H]1OCc2cnnn2CCCC(=O)N([C@H](C)CO)C[C@H]1C | nt | nt | nt | + | nt | nt
O=C(O)c1cc(-c2cccc3ccccc23)nc2ccccc12 | 95 | 107 | 101 | i | 108 | 105
Cc1cccc(-n2c(SCCC(=O)O)nnc2-c2cccs2)c1C | 97 | 98 | 99 | i | 93 | 102
CN(C(=O)CN1CCN(c2ccc([N+](=O)[O-])cn2)CC1)c1ccccc1 | 103 | 97 | 98 | i | 94 | 94
Cc1cccc(Oc2ncnc(N)c2[N+](=O)[O-])c1 | 107 | 101 | 99 | i | 97 | 106
COCCCNC(=O)C[C@H]1C[C@H](C(=O)N2CCCCC2)[C@@]2(C)c3[nH]c4ccc(Cl)cc4c3CCN2C1=O | nt | nt | nt | + | nt | nt
Cc1ccc(CCNC(=O)C2CCC(=O)N2C(C)C)cc1 (configuration not stated) | 86 | ? | 82 | i | ? | 74
CC(=O)N1c2ccc(S(=O)(=O)N3CCC(C(=O)N4CCN(c5ccc(Cl)cc5)CC4)CC3)cc2CC1C (configuration not stated) | 97 | 100 | 99 | i | 101 | 104
Cc1ccc(CO/N=C/c2c(O)cc(C)oc2=O)cc1 | 164* | 99 | 89 | i | 98 | 99
Nc1ccc(N2CCCC2)c(S(=O)(=O)Nc2cccc(C(F)(F)F)c2)c1 | 102 | 90 | 91 | + | 78 | 88
COC(=O)/C=C1/S/C(=N/NC(=O)c2ccc(Cl)cc2Cl)NC1=O | 113 | 95 | 39 | i | ? | 177*[may fluoresce violet]
CCN1C(=O)/C(=C/C=C2/Sc3ccccc3N2CCO)SC1=S | 110 | 117 | 114 | i | 111 | 108
CCN1C(=O)C(O)(C2COC(C)(C)CC2=O)c2ccccc21 (configuration not stated) | 90 | 96 | 94 | i | 92 | 96
COc1ccc(-c2cc(C(=O)NC(C)C)no2)cc1 | 114 | 102 | 103 | i | 102 | 111
O=C(Nc1cccc2ccccc12)N(c1ccccc1)c1ccccc1 | nt | nt | nt | i | nt | nt
NC(=O)c1ccc(-n2nnnc2SCC(=O)c2ccc(O)c(O)c2)cc1 | 98 | 102 | 96 | i | 94 | 103
CC(=O)c1ccc(C(=O)Nc2sc3c(c2C(N)=O)CCN(Cc2ccccc2)C3)cc1 | 113 | 104 | 97 | + | 93 | 101
O=C(Nc1ccccc1)c1nc[nH]c1C(=O)Nc1ccccc1F | nt | nt | nt | i | nt | nt
O=C(CCSc1ccc(Cl)cc1)N1CCN(c2ccc(O)cc2)CC1 | 106 | 96 | 103 | + | 103 | 94
CCOc1ccc(NC(=O)NCCCN2CCCC2)cc1 | 95 | 39*[may fluoresce violet] | ? | i | ? | 251*[may fluoresce violet]
O=C(NCCN1CCOCC1)c1c[nH]c2ccc(S(=O)(=O)N3CCOCC3)cc2c1=O | 95 | 101 | 98 | i | 105 | 98
COCC(C)n1c(-c2ccc3c(c2)NC(=O)CO3)csc1=Nc1ccc(OC(F)F)cc1 (configuration not stated) | 91 | 98 | 91 | +! | nt | 87
CN1CCN(S(=O)(=O)c2ccc(NC(=O)c3ccc(Br)o3)cc2)CC1 | 76 | 21*[may fluoresce violet] | ? | i | ? | 394*[may fluoresce violet]
SMILES | LAP4 TOR yeast | RPL19A TOR yeast | AGP1-GFP MLPCN | Myeloid diff 2 | CIT2 TOR yeast | MEP2-GFP yeast
O=S(=O)(c1ccccc1)N1N=C(c2cccs2)CC1c1ccc(F)cc1 (configuration not stated) | 100 | 97 | 102 | i | 92 | 102
O=C(O)C1CCC(NSc2ccccc2[N+](=O)[O-])CC1 (configuration not stated) | 199* | 90 | 90 | i | 96 | 96
N#CC1=C(S)N(c2ccccc2)C(c2ccc(-c3ccc(Cl)c(Cl)c3)o2)NC1=O (configuration not stated) | 125 | 99 | 104 | i | 91 | 101
COc1cccc(OC)c1C(=O)Nc1sc2c(c1C(N)=O)CCN(Cc1ccccc1)C2 | 105 | 98 | 99 | i | 90 | 99
Cc1cc(C)cc(Nc2ccc(C(=O)O)cc2N)c1 | 89 | 96 | 104 | i | ? | 209*[may fluoresce violet]
COc1ccc(NC(=O)CSc2nnc(NC(=O)C3CCC3)s2)cc1 | 90 | 105 | 93 | nt | 105 | 106
CCC(C)[C@H](NC(=O)NCc1cccnc1)C(=O)OC (some centres not stated) | 113 | 105 | 107 | i | 103 | 103
CCN(CC)Cc1c(C(=O)N/N=C/c2cccc3ccccc23)nnn1-c1nonc1N | 102 | 99 | 96 | i | 106 | 112
O=C(CNc1cccc([N+](=O)[O-])c1)N/N=C/c1ccc([N+](=O)[O-])o1 | 91 | 85 | 89 | + | nt | 94
CC1(C)Cc2ccccc2C2CC(O)C(=O)N21 (configuration not stated) | 97 | 96 | 100 | + | 96 | 98
Cc1ccccc1OCC(=O)OCC(=O)NC1CCCCCC1 | nt | nt | nt | i | nt | nt
N#C/C(=C\c1ccc(O)cc1)c1nc2ccccc2o1 | 141 | 107 | 76 | i | 97 | 107
CCOC(=O)c1cc(C)[nH]c(=O)c1C#N | 70 | 33*[may fluoresce violet] | ? | i | ? | 680*[may fluoresce violet]
Cc1cc(/C=N\NC(=O)CC(=O)NC2CCCCC2)c(C)n1-c1ccc(Cl)c(Cl)c1 | 97 | 93 | 94 | + | 89 | 95
c1cn2c(NC3CCCCC3)c(-c3ccc(SC4CCCCC4)cc3)nc2cn1 | 103 | 98 | 97 | i | 98 | 112
N#CC1=C(N)NC(SCc2ccc(Br)cc2)=C(C#N)C12CCCCC2 | 79 | 18*[may fluoresce violet] | ? | i | ? | 256*[may fluoresce violet]
O=C1CC(Cc2ccccc2)C(=O)N1CCc1ccc2c(c1)OCO2 (configuration not stated) | 106 | 97 | 90 | i | 94 | 95
O=C(CN1C(=O)CSc2ccc(S(=O)(=O)N3CCOCC3)cc21)NCCCN1CCOCC1 | ? | 23*[may fluoresce violet] | ? | i | ? | ?
